# Experimental data published in PubChem BioAssay (NCATS).
# “And” between values parts separate entries of the source, which are not always exact repeats. Identical values can stand only once. Records with an inconclusive call do not appear. A call without a number means that no potency is given here. The source made the active and inactive calls. Unless noted, calls come from the whole dose curve.
# Tests used:
# [1] = molecular target: Lysosomal acid glucosylceramidase (Homo sapiens) (UniProt P04062); assay: Glucocerebrosidase-p2 (AID 348; in the data active = potency below about 10 µM; note: potency is the fitted concentration of half-maximal effect); conditions: purified GBA, blue fluorogenic substrate, 40 min
# Sequence of Lysosomal acid glucosylceramidase (Homo sapiens) (P04062 whole entry, looked up): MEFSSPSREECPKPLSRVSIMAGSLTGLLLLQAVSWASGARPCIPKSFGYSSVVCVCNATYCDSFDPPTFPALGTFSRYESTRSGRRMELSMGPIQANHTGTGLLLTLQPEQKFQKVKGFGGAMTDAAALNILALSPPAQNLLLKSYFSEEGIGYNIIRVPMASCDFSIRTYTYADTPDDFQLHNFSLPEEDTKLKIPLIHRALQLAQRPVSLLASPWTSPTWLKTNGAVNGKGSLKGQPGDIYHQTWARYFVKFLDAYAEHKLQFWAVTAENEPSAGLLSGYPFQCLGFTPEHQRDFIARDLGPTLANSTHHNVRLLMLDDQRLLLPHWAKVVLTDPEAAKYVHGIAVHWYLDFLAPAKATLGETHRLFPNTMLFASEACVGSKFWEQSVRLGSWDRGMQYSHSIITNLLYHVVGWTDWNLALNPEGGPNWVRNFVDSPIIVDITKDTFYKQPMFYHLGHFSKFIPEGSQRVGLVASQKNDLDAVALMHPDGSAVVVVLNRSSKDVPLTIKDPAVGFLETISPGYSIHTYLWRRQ
# How it was run: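 Compounds titrated from 0.6 nM upwards against 0.2 nM enzyme in pH 5.9 citric acid/KH2PO4, taurocholate, tween-20; blue fluorogenic substrate 80 uM, 40 min room temperature, stopped and read Ex 365/Em 440 for AC50.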
# [2] = molecular target: Glutathione peroxidase 1 (Homo sapiens) (UniProt P07203); assay: Primary qHTS Assay for Inhibitors of Recombinant Selenoprotein Glutathione Peroxidase 1 (GPX1) (AID 1845191; active = well fitted curve in the direction sought with a large enough effect; an effect the other way counts as inactive or inconclusive; note: nearly all actives have a fitted effect of over 65% in size); conditions: recombinant GPX1, GR-coupled NADPH fluorescence, 15 min; series mostly up to 48.8 µM
# Sequence of Glutathione peroxidase 1 (Homo sapiens) (P07203 whole entry, looked up): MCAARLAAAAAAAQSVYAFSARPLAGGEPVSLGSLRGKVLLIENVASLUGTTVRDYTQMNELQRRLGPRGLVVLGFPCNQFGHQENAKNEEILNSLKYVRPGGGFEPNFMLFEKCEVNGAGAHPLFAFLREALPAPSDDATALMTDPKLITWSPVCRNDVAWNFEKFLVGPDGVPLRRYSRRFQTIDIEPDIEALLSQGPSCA
# How it was run: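 GR-coupled assay: compounds preincubated 30 min at room temperature with GPX1, then reaction started with CHP; final 10 nM GPX1, 1 mM GSH, 0.5 mM CHP, 0.5 mM NADPH, 100 nM GR, 0.01% BSA, pH 7.5 Tris buffer. NADPH fluorescence (340/450 nm) read at 0 and 15 min.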
# [3] = NCATS anti-infectives library activity on HEK293 viability as a counter-qHTS vs the C. elegans viability qHTS (AID 1745854; active = well fitted curve in the direction sought with a large enough effect; an effect the other way counts as inactive or inconclusive); conditions: HEK293 viability counter-screen; series mostly up to 41.8 µM
# How it was run: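 HEK293 cells, 1500 per well, exposed 24 hr at 37C in 5% CO2 to compounds in a 1:5 titration, up to 41.7 uM final. Viability read as CellTiter-Glo luminescence after 10 min at room temperature.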
# [4] = NCATS anti-infectives library activity on the primary C. elegans qHTS viability assay (AID 1745855); conditions: C. elegans worm area imaging, day 7; series mostly up to 41.8 µM
# How it was run: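 Viability is taken from GFP fluorescence of PE254-GFP-FLuc C. elegans imaged by laser cytometry over 7 days. Ten L1 worms per well grow at 21 °C on TOP10 E. coli capsules with titrated compound; levamisole marks toxicity.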
# [5] = Cell Viability - BJ (AID 421); conditions: BJ fibroblast viability, qHTS;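 note: potency is the fitted concentration of half-maximal effect; cells exposed to compound for 40 hours at 37 °C before readout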
# How it was run: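 Quantitative HTS: ATP depletion in BJ cells after 40 hr compound exposure in complete culture medium, detected with CellTiter-Glo; AC50 from standard Hill fits.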
# [6] = Cell Viability - HepG2 (AID 433); conditions: qHTS;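 note: potency is the fitted concentration of half-maximal effect; potency for ATP loss meaning cytotoxicity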
# How it was run: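 In this qHTS format, a 40 h, 37 °C compound incubation of HepG2 cells in complete medium precedes a 20 min CellTiter-Glo step at room temperature. Tamoxifen and doxorubicin serve as positive controls; Hill-equation fits yield AC50.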
# [7] = Cell Viability - MRC5 (AID 434); conditions: MRC5 lung fibroblast viability, qHTS;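 note: potency is the fitted concentration of half-maximal effect; potency reflects cytotoxicity seen as loss of intracellular ATP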
# How it was run: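 MRC5 normal human lung fibroblasts, 1500 cells/well, exposed to compound for 40 hr at 37 C. Cellular ATP was read by CellTiter-Glo luminescence; data normalized to DMSO and 100 uM tamoxifen, with AC50 from Hill fits.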
# [8] = Cell Viability - N2a (AID 540; active = well fitted curve in the direction sought with a large enough effect; an effect the other way counts as inactive or inconclusive; note: nearly all actives have a fitted effect of over 45% in size); conditions: N2a mouse neuroblastoma cell viability; at 92.2 µM (top of the series)
# How it was run: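 Mouse neuroblastoma N2a cells (1500/well) were preincubated 5 hr at 37 °C, then exposed to compounds for 40 hr at 37 °C in complete medium. Viability was read as intracellular ATP by CellTiter-Glo luminescence; AC50 from Hill fits.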
# [9] = Cell Viability - NIH 3T3 (AID 541; active = well fitted curve in the direction sought with a large enough effect; an effect the other way counts as inactive or inconclusive; note: nearly all actives have a fitted effect of over 25% in size); conditions: NIH 3T3 cell viability, qHTS; at 92.2 µM (top of the series)
# How it was run: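 NIH 3T3 mouse embryo fibroblasts (1000 cells/well) were plated in complete medium and treated with compound for 40 hr at 37 °C. Viability was read as intracellular ATP by CellTiter-Glo luminescence; AC50 values came from Hill-equation fits of concentration-response data.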
# [10] = Cell Viability - HUV-EC-C (AID 542; active = well fitted curve in the direction sought with a large enough effect; an effect the other way counts as inactive or inconclusive; note: nearly all actives have a fitted effect of over 35% in size); conditions: HUV-EC-C endothelial cell viability, qHTS; series mostly up to 92.2 µM
# How it was run: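 HUV-EC-C normal human vascular endothelial cells, 1000 cells/well, pre-incubated 5 hr at 37 °C, then exposed to compounds for 40 hr at 37 °C in complete medium. Viability measured as intracellular ATP by CellTiter-Glo luminescence; AC50 from Hill fits.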
# [11] = Cell Viability - Renal Proximal Tubule (AID 545; active = well fitted curve in the direction sought with a large enough effect; an effect the other way counts as inactive or inconclusive; note: nearly all actives have a fitted effect of over 40% in size); conditions: renal proximal tubule cells viability; series mostly up to 91.7 µM
# How it was run: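 In this qHTS format, normal rat kidney-derived proximal tubule cells in complete culture medium receive compound titrations, then sit 40 hours at 37 °C before luciferase-based ATP quantitation; potency is reported as AC50 from concentration-response curves.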
# [12] = Cell Viability - Mesenchymal (AID 546; active = well fitted curve in the direction sought with a large enough effect; an effect the other way counts as inactive or inconclusive;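 note: cells exposed to compound for 40 hours before reading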); conditions: mesenchymal cells viability, qHTS; series mostly up to 91.7 µM
# How it was run: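 Human kidney mesenchymal cells from normal renal glomeruli, 1000 cells/well, rested 5 hr at 37 °C, then treated 40 hr at 37 °C in complete medium. Cellular ATP read by CellTiter-Glo luminescence; AC50 from Hill-equation fits.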
# [13] = molecular target: Estrogen receptor (Homo sapiens) (UniProt P03372); assay: qHTS assay for small molecule agonists of estrogen receptor alpha signaling (AID 588514); conditions: ER-alpha-UAS-bla HEK293, beta-lactamase ratio, 18 h; series mostly up to 76.8 µM; note: nearly all actives have a fitted effect of over 70% in size
# Sequence of Estrogen receptor (Homo sapiens) (P03372 whole entry, looked up): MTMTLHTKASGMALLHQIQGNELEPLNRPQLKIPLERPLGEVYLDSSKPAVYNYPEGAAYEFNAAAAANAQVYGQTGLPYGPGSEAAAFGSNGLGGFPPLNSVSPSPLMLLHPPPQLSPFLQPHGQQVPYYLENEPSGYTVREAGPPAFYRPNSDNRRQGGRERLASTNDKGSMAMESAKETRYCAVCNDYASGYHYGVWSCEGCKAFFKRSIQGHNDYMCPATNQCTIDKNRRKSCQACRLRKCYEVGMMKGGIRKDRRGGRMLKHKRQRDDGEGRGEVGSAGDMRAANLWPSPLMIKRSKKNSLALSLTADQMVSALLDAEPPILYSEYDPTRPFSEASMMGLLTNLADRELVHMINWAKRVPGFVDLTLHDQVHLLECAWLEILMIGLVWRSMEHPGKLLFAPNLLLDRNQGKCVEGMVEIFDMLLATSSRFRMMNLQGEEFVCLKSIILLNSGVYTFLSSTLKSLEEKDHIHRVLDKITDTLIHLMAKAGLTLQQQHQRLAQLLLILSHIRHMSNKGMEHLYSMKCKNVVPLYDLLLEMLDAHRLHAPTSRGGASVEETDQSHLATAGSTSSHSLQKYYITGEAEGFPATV
# How it was run: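 ER-alpha-UAS-bla GripTite HEK 293 cells in medium with 2% charcoal/dextran-treated FBS were treated with compound titrations at 37 C for 18 hrs; beta-lactamase reporter read by CCF4 fluorescence after 2 hrs at RT.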
# [14] = molecular target: Androgen receptor (Homo sapiens) (UniProt P10275); assay: qHTS assay for small molecule agonists of androgen receptor signaling (AID 588515; active = well fitted curve in the direction sought with a large enough effect in the signal ratio, with a control signal flat; the % refers to the signal ratio); conditions: AR-UAS-bla HEK293, beta-lactamase ratio, agonist 16 h; stronger effect = higher value
# Sequence of Androgen receptor (Homo sapiens) (P10275 whole entry, looked up): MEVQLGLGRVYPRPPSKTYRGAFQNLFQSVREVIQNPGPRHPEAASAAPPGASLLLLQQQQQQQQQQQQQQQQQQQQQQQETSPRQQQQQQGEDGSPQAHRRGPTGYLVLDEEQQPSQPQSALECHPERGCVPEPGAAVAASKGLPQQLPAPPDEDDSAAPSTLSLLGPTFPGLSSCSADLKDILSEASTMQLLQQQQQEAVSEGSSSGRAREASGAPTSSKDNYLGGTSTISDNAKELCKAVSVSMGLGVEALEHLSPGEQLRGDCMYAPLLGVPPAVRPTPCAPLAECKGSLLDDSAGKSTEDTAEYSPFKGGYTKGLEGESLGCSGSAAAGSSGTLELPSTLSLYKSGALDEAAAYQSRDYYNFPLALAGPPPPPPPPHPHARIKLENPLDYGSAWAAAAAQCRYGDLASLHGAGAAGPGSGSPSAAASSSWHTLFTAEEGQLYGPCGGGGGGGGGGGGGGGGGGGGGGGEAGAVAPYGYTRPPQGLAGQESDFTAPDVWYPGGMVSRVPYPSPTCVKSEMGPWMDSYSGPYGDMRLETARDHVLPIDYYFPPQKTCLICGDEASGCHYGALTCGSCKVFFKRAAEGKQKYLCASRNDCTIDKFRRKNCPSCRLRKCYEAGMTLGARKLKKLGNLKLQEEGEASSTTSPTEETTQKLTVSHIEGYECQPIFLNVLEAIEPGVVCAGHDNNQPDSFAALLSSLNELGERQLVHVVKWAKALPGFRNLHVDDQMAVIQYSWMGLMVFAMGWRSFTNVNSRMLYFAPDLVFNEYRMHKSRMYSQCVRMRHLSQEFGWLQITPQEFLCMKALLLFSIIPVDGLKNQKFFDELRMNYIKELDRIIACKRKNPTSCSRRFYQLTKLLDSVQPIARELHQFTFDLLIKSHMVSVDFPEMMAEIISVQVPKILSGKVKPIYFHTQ
# How it was run: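 EC50 and efficacy came from Hill fits of titrations (up to 92 uM) normalized to 30 nM R1881 as 100% and DMSO as 0%. Compound exposure was 16 h at 37 C on AR-UAS-bla HEK293 cells, with a 405/460/530 nm CCF4 fluorescence read.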
# [15] = molecular target: Androgen receptor (Homo sapiens) (UniProt P10275); assay: qHTS assay for small molecule antagonists of androgen receptor signaling (AID 588516; active = well fitted curve in the direction sought with a large enough effect in the signal ratio, with a control signal flat, not every such curve was filed as active; the % refers to the signal ratio); conditions: AR-UAS-bla HEK293, beta-lactamase ratio, antagonist mode, 16 h; series mostly up to 76.8 µM
# How it was run: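 Compounds tested in titration against 10 nM R1881 in AR-responsive bla reporter HEK 293 cells; CCF4 fluorescence (460/530 nm) after 16 h exposure gave IC50 and efficacy.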
# [16] = molecular target: Peroxisome proliferator-activated receptor delta (Homo sapiens) (UniProt Q03181); assay: qHTS assay for small molecule agonists of peroxisome proliferator-activated receptor delta signaling (AID 588534); conditions: HEK293T PPARdelta-UAS-bla, beta-lactamase ratio, 18 h; series mostly up to 76.7 µM
# Sequence of Peroxisome proliferator-activated receptor delta (Homo sapiens) (Q03181 whole entry, looked up): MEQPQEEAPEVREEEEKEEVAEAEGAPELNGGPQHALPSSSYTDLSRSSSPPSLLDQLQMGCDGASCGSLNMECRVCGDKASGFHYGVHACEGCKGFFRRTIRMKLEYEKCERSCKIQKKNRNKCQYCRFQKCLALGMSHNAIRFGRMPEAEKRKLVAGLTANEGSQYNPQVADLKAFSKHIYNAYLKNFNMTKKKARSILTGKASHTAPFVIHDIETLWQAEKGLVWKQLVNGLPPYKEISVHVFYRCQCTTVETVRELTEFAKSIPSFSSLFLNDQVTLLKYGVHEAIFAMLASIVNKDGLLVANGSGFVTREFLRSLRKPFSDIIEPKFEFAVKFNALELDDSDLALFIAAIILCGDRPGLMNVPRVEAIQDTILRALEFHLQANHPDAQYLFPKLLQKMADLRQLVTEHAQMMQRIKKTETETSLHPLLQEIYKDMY
# How it was run: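 Cell-based beta-lactamase reporter assay run in agonist mode: cells seeded and incubated 5 hrs at 37 C, compounds added and incubated 18 hrs at 37 C. CCF4 dye fluorescence read after 2 hrs at RT; EC50 and efficacy from Hill fits.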
# [17] = qHTS assay for small molecule antagonists of peroxisome proliferator-activated receptor delta signaling (AID 588535; active = well fitted inhibition curve with a large enough effect in the signal ratio, with a control signal flat, not every such curve was filed as active; the % refers to the signal ratio;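 for max response: cells co-treated with a PPAR-delta agonist as stimulator during compound exposure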); conditions: HEK293T PPARd-UAS-bla, beta-lactamase FRET ratio, 18 h; 460 nm channel
# How it was run: (§1)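 Cells were seeded at 4000 per well in assay medium containing 2% charcoal/dextran FBS and held 5 hrs at 37 C. Compounds were then added for 18 hrs. CCF4 substrate was applied for 2 hrs at room temperature before fluorescence reading.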
# [18] = molecular target: Peroxisome proliferator-activated receptor delta (Homo sapiens) (UniProt Q03181); assay: as above; conditions: HEK293T PPARd-UAS-bla, beta-lactamase FRET ratio, 18 h; series mostly up to 76.7 µM
# How it was run: as §1
# [19] = molecular target: Thyroid hormone receptor beta (Homo sapiens) (UniProt P10828); assay: qHTS assay for small molecule agonists of thyroid hormone receptor beta signaling (AID 588545); conditions: TR-UAS-bla GripTite HEK 293, beta-lactamase ratio, agonist mode, 18 h; series mostly up to 76.7 µM
# Sequence of Thyroid hormone receptor beta (Homo sapiens) (P10828 whole entry, looked up): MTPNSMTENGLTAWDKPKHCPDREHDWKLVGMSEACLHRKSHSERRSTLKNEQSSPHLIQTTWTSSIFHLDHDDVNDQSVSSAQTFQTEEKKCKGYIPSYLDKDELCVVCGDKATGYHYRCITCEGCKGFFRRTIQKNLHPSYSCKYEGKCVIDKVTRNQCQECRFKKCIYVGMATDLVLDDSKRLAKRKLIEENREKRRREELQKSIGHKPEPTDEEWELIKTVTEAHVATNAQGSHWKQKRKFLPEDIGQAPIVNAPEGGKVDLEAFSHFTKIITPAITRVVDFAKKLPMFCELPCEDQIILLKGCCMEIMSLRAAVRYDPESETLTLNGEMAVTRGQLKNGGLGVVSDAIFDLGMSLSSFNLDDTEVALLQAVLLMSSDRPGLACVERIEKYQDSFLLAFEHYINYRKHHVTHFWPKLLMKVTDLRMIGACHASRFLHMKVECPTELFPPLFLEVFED
# How it was run: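 Compounds were tested as agonists in TR-UAS-bla-GripTite HEK 293 cells. After 18 hrs at 37 C, CCF4 substrate was added and fluorescence read after 2 hrs at room temperature.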
# [20] = qHTS assay for small molecule activators of the p53 signaling pathway (AID 651743; active = well fitted activation curve with a large enough effect in the signal ratio, not every such curve was filed as active; the % refers to the signal ratio); conditions: HCT-116 p53RE-bla, beta-lactamase FRET ratio, 16 h; activation: stronger effect = higher value
# How it was run: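 HCT-116 p53RE-bla, 4,000 cells/well; 5 h settle; cpd/DMSO 16 h, 37 C; LiveBLAzer B/G 2 h RT; fluorescence intensity.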
smiles,measurement,setting,value
O=C1C2CCN(CC2)C1(CO)CO,Potency,[1],> 11.4 µM (inactive)
CN(C(=O)Cc1ccccc1)[C@H](CN1CCCC1)c1ccccc1,Potency,[2],inactive
O=NN1CCCC1c1cccnc1 (stereo not given),Potency,[3],inactive
same,Potency,[4],inactive
CC(C)(c1ccc(OCC2CO2)cc1)c1ccc(OCC2CO2)cc1 (stereo not given),Potency,[5],> 92 µM (inactive)
same,Potency,[6],> 92 µM (inactive)
same,Potency,[7],> 92 µM (inactive)
same,"activity change, negative = cytotoxicity",[8],-4.11% (inactive)
same,"activity change, negative = cytotoxicity",[9],-5.07% (inactive)
same,outcome,[10],inactive
same,outcome,[11],inactive
same,outcome,[12],inactive
same,Potency,[13],inactive
same,activation,[14],11.4% (inactive) and -15.4% (inactive)
same,outcome,[15],inactive
same,Potency,[16],inactive
same,max response,[17],35.6%
same,outcome,[18],inactive
same,Potency,[19],inactive
same,activation,[20],1.86% (inactive) and -8.3% (inactive)
